# Measured values published in PubChem BioAssay (NCI).
# About 83,000 compounds went through this panel and 20% of them were active in at least one assay; those are over-represented in the sample as a whole.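 Single-dose data. Exposure time 48 hours. Values below 10 considered active.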 A number with no mark means an inactive call. Activity calls are given as the source filed them.
# System: HL-60(TB) leukemia
# Assay: NCI-60 one-dose screen, 48 h (100 = growth as untreated, 0 = no growth, -100 = all killed)
# Conditions: 10 µM unless noted
row,Structure (SMILES),growth
1,CNC(=O)Nc1ccc(-c2ccc3ncnc(Nc4cccc(Cl)c4)c3c2)cc1,76.2%
2,O=C(O)/C=C\C(=O)N1C/C(=C\c2ccccc2Cl)C(=O)/C(=C/c2ccccc2Cl)C1,-3.51% (active)
3,CCN1CCN(Cc2ccc(NC(=O)c3nc4ccc5[nH]ncc5c4c4c3CCCC4)cc2C(F)(F)F)CC1,-59% (active)
4,CCN(CC)CCCNc1c2ccc(Cl)cc2nc2ccc(OC)cc12,-50.3% (active)
5,O=C(O)CCC/C=C\C[C@H]1C=CC(=O)/C1=C/C[C@@H](O)CCc1cccc(C(F)(F)F)c1,-11.7% (active)
6,CCOC(=O)c1c2ncccc2n2c(=O)n(-c3ccc(Cl)cc3)nnc12,80.5%
7,COc1ccc(-c2nn(-c3ccc(NC(=O)c4ccc(Cl)c(C(F)(F)F)c4)cc3)cc2-c2ccncc2)cc1Cl,2.89% (active)
8,CC(C)(C)OC(=O)CC(S(=O)(=O)c1ccccc1)S(=O)(=O)c1ccccc1,76.2%
9,CCOC(=O)CC(c1ccccc1)C(C#N)c1ccccc1 (centres undefined),99.3%
10,CNC(=O)c1c(I)c(NC(C)=O)c(I)c(C(=O)O)c1I,122%
11,C#Cc1cccc(NC(=O)c2ccc(Cl)cc2Cl)c1,72.5%
12,CCCC1CCCCN1C(=O)OCC(C)C (centres undefined),107%
13,Clc1cccc(Nc2ncnc3ccc(-c4cncc(-n5cnnn5)c4)cc23)c1,86.6%
14,Cc1cccc(Cl)c1NC(=O)c1cnc(Nc2cc(N3CCOCC3)cc(N3CCOCC3)c2)s1,45.3%
15,COc1ccc(C(=O)NC(=O)Nc2ccc3c(c2)NC(=O)/C3=C\c2[nH]c(C)c(C(=O)O)c2C)c(F)c1,80.8%
16,COc1cc(/C=C/C(=O)c2nc3cc(F)ccc3nc2C)cc(OC)c1OC,-45.6% (active)
17,CCCCCCOc1ccc(/C=C/C(=O)c2ccc(B(O)O)cc2)cc1,18.5%
18,CCOC(=O)Sc1ncnc2nc[nH]c12,2.99% (active)
19,COc1ccc(-c2ccc(-c3ccc(-c4ccc(C(=N)N)cc4)s3)s2)cc1OC,99.1%
20,C=C1C(=O)O[C@H]2[C@H]1CC/C(Cn1cc(-c3cccc(Cl)c3)nn1)=C\CC[C@@]1(C)O[C@@H]21,-24.9% (active)
21,NNC(=O)Oc1c(Cl)cc(Cl)cc1[N+](=O)[O-],98.3%
22,O=C(/C=C/c1ccco1)c1ccc(Nc2ccnc3cc(Cl)ccc23)cc1,6.28% (active)
23,Cc1cc(-c2nc3ccccc3s2)ccc1NC(=O)COc1ccc(Cl)cc1,99.1%
24,CCN(CC)CCO/N=C1\CC(c2ccc(OC)c(OC)c2)Oc2ccccc21 (centres undefined),78.4%
